Laboratory results published in PubChem BioAssay (NCI).
About 83,000 compounds went through this panel and 20% of them were active in at least one assay; those are over-represented in the sample as a whole.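 Compound tested at a single concentration for 48 hours in 96-well plates; a percent growth value below 10 was scored as active.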 Activity calls are given as the source filed them.

Assays:
Assay in all cases: NCI-60 one-dose screen, 48 h (100 = growth as untreated, 0 = no growth, -100 = all killed)
Conditions in all cases: 10 µM unless noted
[1] = system: SK-MEL-2 melanoma
[2] = system: EKVX NSCLC
[3] = system: SN12C renal
[4] = system: UO-31 renal
[5] = system: TK-10 renal
[6] = system: ACHN renal
[7] = system: CAKI-1 renal
[8] = system: A498 renal
[9] = system: CCRF-CEM leukemia
[10] = system: MOLT-4 leukemia
[11] = system: SR leukemia
[12] = system: OVCAR-8 ovarian
[13] = system: OVCAR-5 ovarian
[14] = system: OVCAR-4 ovarian
[15] = system: SK-OV-3 ovarian
[16] = system: IGROV1 ovarian
[17] = system: OVCAR-3 ovarian
[18] = system: HS 578T breast
[19] = system: NCI/ADR-RES ovarian

Measured: growth

O=C(Cc1ccc2c(c1)OCCO2)Nc1nc2ccc(F)cc2s1
inactive: [1] 70.5% | [2] 93.8% | [3] 70.5% | [4] 62.5% | [5] 117% | [6] 98% | [7] 111% | [8] 104% | [9] 87.3% | [10] 95.1% | [11] 103% | [12] 94.7% | [13] 90.3% | [14] 96.4% | [15] 105% | [16] 48.3% | [17] 104% | [18] 106% | [19] 99%

COc1cc(OCc2cccc(-c3ccc(C(O)c4nccs4)cc3)c2C)cc(OC)c1CNCCNC(C)=O (configuration not stated)
inactive: [1] 122% | [2] 97% | [3] 98.1% | [4] 89% | [5] 98.9% | [6] 101% | [7] 93.7% | [8] 88.2% | [9] 91.9% | [10] 94.9% | [11] 85.9% | [12] 96.1% | [13] 98.5% | [14] 91.8% | [15] 113% | [16] 103% | [17] 109% | [18] 105% | [19] 101%

CCCCCCCCCCCCCCCCCCOc1ccccc1CCCOP(=O)(O)OCC[N+](C)(C)C
active: [5] 1.65%
inactive: [1] 102% | [2] 74.1% | [3] 60.9% | [4] 68.5% | [6] 84.5% | [7] 43.4% | [8] 54.1% | [9] 34% | [10] 33.7% | [11] 11.4% | [12] 64.8% | [13] 75.6% | [14] 89.9% | [15] 85% | [16] 15.5% | [17] 84.5% | [18] 93.5% | [19] 95.4%

CCN(CC)CCCNc1nc2ccccc2c2c(=O)c3cc(Cl)ccc3sc12
active: [10] 5.32% | [11] -15.7%
inactive: [1] 108% | [2] 79.1% | [3] 66.9% | [4] 33.8% | [5] 68.7% | [6] 47.3% | [7] 23% | [8] 41.4% | [9] 11.7% | [12] 61.5% | [13] 75.5% | [14] 45.1% | [15] 89.3% | [16] 50.7% | [17] 40.5% | [18] 64.3% | [19] 74.1%

COc1cc2cc(Oc3ccc(NC(=O)Nc4cccc(C(F)(F)F)c4)cc3)c(C)nc2cc1OCCN1CCOCC1
inactive: [1] 78.6% | [2] 25.4% | [3] 47.7% | [4] 51.8% | [5] 66.3% | [6] 21.4% | [7] 56.2% | [8] 64.2% | [9] 23.9% | [12] 25.1% | [13] 109% | [14] 20.1% | [15] 92% | [16] 57.7% | [17] 28.6% | [18] 86% | [19] 45.3%
active: [10] 6.76% | [11] 9.31%

Cc1ccc(-c2nc(N3CCN(CC(=O)Nc4ccc(Cl)c(C(F)(F)F)c4)CC3)c3ccccc3n2)cc1
inactive: [1] 110% | [2] 87.3% | [3] 94.6% | [4] 65.6% | [5] 101% | [6] 95% | [7] 80.2% | [8] 74.6% | [9] 89.5% | [10] 62.6% | [11] 87.2% | [12] 88.9% | [13] 89.9% | [14] 102% | [15] 84.7% | [16] 99.8% | [17] 102% | [18] 97.2% | [19] 86.5%

CCc1cccc2c1S/C(=C/c1ccc(OC)cc1)C2=O
inactive: [1] 51% | [2] 93.9% | [3] 49.4% | [4] 52.9% | [5] 127% | [6] 54.1% | [8] 104% | [9] 35.7% | [10] 34.5% | [11] 15.1% | [12] 55.9% | [13] 76% | [14] 59.4% | [15] 79.3% | [16] 30.4% | [17] 23.8% | [18] 41.5% | [19] 30.2%
active: [7] 6.96%

COc1cccc(-c2nc(-c3ccc(NC(=O)OC(C)C)cc3)[nH]c2-c2ccnc(Br)c2)c1
inactive: [1] 25.6% | [2] 27.6% | [3] 30.8% | [5] 48.6% | [6] 14.5% | [7] 28% | [9] 18.3% | [10] 10.3% | [12] 27.3% | [13] 53.7% | [14] 32.9% | [15] 33.3% | [16] 35.5% | [17] 26.2% | [19] 27.7%
active: [4] 9.01% | [8] -4.13% | [11] -2.3% | [18] -17.2%
